# Screens (PubChem)
# An excerpt weighted towards active compounds, which were near 4.7% of everything screened.
# TRHR PAM – TRH receptor (human) allosteric enhancement; P34981; TRHR cells, fluo-8 calcium fluorescence, EC20 TRH enhancement; enhancement, % at 2 µM; hit rate 0.66% among 360,000; AID 493056; in the data active means enhancement above about 30%; further: 0% is about no effect
#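 TRHR-expressing cells loaded with fluo-8 calcium dye were read kinetically (ex 480/em 530) during compound addition, then stimulated with an EC20 of TRH (10 nM final). Enhancement of the Gq-mediated intracellular calcium response was scored.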
# TRHR agonist – TRH receptor (human) agonism; TRHR cells, calcium flux fluo-8, FDSS agonist mode; AID 493084; P34981; activation, % at 2 µM; hit rate 0.18% among 360,000; further: 0% is about no effect
#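 TRHR-expressing cells loaded with fluo-8 calcium dye; 23 nL library compound pin-transferred, kinetic FDSS fluorescence (Ex 480/Em 530) recorded about 180 s for agonist-induced calcium release, before a 10 nM TRH EC20 addition for potentiator mode.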
# D1 ag – human D1 receptor agonism; P21728; HEK293 T-REx D1 cells, calcium flux, agonist mode; activation, % at 2 µM; hit rate 1% among 360,000; further: 0% is about no effect
# Target sequence (P21728 whole entry, looked up): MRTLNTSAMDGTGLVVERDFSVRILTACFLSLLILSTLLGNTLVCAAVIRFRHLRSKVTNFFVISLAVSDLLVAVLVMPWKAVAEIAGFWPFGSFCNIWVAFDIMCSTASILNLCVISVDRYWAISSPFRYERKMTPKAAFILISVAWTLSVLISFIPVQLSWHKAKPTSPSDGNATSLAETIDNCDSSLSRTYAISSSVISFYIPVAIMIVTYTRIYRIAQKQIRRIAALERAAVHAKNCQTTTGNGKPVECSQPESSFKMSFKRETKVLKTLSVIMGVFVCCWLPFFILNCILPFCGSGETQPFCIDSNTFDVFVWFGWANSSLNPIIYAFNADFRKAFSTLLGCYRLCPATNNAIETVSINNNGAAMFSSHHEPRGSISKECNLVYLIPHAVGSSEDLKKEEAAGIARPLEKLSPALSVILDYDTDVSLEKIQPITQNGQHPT
#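 Agonism was scored from calcium flux recorded over 180 s (1 read/s) after pintool compound addition, following a 10-cycle baseline. Cells were inducible force-coupled HEK293 TREx D1, plated overnight at 30 C and loaded with no-wash calcium dye.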
# D1 PAM – human D1 dopamine receptor positive modulation. hit rate 0.036% among 360,000. potentiation, % at 10 µM. P21728. HEK293 TREx D1 cells, calcium flux, dopamine EC20 potentiation; in the data active means potentiation above about 30%; further: 0% is about no effect
# D1 antag – antagonists of human D1 dopamine receptor | P21728 | HEK293 TREx D1 cells, calcium flux, dopamine EC80; stronger effect = lower value | activity change, negative = inhibition, % at 10 µM | hit rate 3.2% among 360,000 | AID 504652; in the data active means activity change below about -30%; further: on the % scale 0 is the no-effect control and ±100 the full control effect
#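 Cells carrying a force-coupled, tetracycline-inducible human D1 receptor report calcium flux. Each well gets a 10 s baseline, compound with 180 s monitoring, then an EC80 dopamine stimulus with a second 180 s kinetic read.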
# Starred values were filed as active, the others as inactive; ! = not confirmed by another sample. Unless noted, no stated cut-off is given here; in the data, active means activation above about 30%; inactive means the rest.
SMILES,TRHR PAM,TRHR agonist,D1 ag,D1 PAM,D1 antag
Cc1ccc(/C=c2\sc3n(c2=O)CN(c2ccc(Br)cc2)CN=3)o1,-9,0,0,-11,-39*
CSC1=NCCN1S(=O)(=O)c1ccc(NC(C)=O)cc1,1,0,1,-5,8
COc1ccc(NC(=S)NCc2cccnc2)cc1,1,0,1,-1,-31*
Cc1ccc2cccc(NC(=O)COc3ccccc3[N+](=O)[O-])c2n1,2,0,-1,-4,-10
COc1ccc(OC)c(CNC(=O)CCCn2ccc3cc(S(=O)(=O)N4CCCC4)ccc32)c1,-3,0,4,-1,-33*!
COc1cccc(C(=O)Nc2ccccc2OCc2cc(=O)n3ccccc3n2)c1,-2,0,1,-1,-34*
COC(=O)c1scc(C)c1NC(=O)C1CCCCC1,0,0,2,4,-44*
COc1cc(/C=N/N2CCOCC2)ccc1OC(=O)c1ccco1,3,0,8,-3,-14
CN(C1CCCCC1)S(=O)(=O)CCNC(=O)c1ccccc1,0,0,0,1,-67*
O=S(=O)(c1ccc2c(c1)OCCO2)N1CCN(S(=O)(=O)c2c(Cl)cc(C(F)(F)F)cc2Cl)CC1,4,-2,4,2,-14
O=C(CN1C(=O)NC2(CCCC2)C1=O)Nc1ccccc1N1CCCC1,2,0,4,2,-8
O=C(Nc1ccccc1)Nc1nc(Nc2cc(F)cc(F)c2)nc(NC2CCCC2)n1,1,0,2,-7,8
CCc1ccc(C(=O)Nc2ccc3nc(C)ccc3c2)cc1,4,-1,2,-10,-31*
O=C(COC(=O)c1ccccc1Cl)Nc1nccs1,2,-1,45*,-4,-5
CCCCC(=O)NNC(=S)NC(=O)c1ccc([N+](=O)[O-])cc1,-2,-1,5,4,-17
O=C(Nc1ccc(Cl)cc1)Nc1ccccc1CC[N+](=O)[O-],-4,0,35*,-8,-39*
COc1ccc(-c2cc(C(=O)N3CCN(c4ccccc4)CC3)c3ccccc3n2)cc1,-15,0,3,-6,-37*
CCC(C)[C@H](NC(=O)NCCCOC(C)C)C(=O)OC (some centres undefined),-4,0,2,-4,6
COC(=O)c1cc(NC(=O)CCc2c(C)nc3cc(-c4ccccc4)nn3c2C)cc(C(=O)OC)c1,40*,0,1,-4,-2
COCCCNC(=O)CSc1nc2cc(S(=O)(=O)N3CCCCC3)ccc2o1,5,1,6,0,1
COc1ccc(N(CC(C)C)S(=O)(=O)c2nnc(NC(=O)CC(C)C)s2)cc1,2,0,4,-2,9
c1ccc(-c2ccccc2OCCCN2CCCC2)cc1,-3,0,10,-3,-39*
CCCC(=O)N(c1ccc2oc(C)c(C(C)=O)c2c1)S(=O)(=O)c1ccc(C(=O)O)cc1,-25,1,1,-8,-42*
Cc1ccc(NC(=O)c2nc(S(=O)(=O)Cc3ccccc3C)ncc2Cl)cc1C,-23,-1,3,-9,-40*
CCOC(=O)c1ccc(N2C(=O)c3n[nH]c(C)c3C2c2ccc(C(C)C)cc2)cc1 (centres undefined),30,0,0,8,19
SMILES,TRHR PAM,TRHR agonist,D1 ag,D1 PAM,D1 antag
O=C(CNC(=O)c1ccccc1F)OCn1nnc2ccccc2c1=O,1,0,1,-3,-2
COc1cccc(N2CCN(C(=S)Nc3cccc(C)c3)CC2)c1,0,-1,8,-1,-4
Cc1nn(C(=O)COc2ccccc2Br)c(C)c1Sc1ccccc1,2,-1,5,3,-18
CC1=C(C(=O)Nc2ccccc2C)C(c2ccncc2)n2nc(SCc3ccccc3)nc2N1 (centres undefined),0,0,0,2,-6
Cc1cccc(C)c1NC(=O)Cn1c(=O)n(Cc2ccccc2)c(=O)c2c(C)c(C(=O)N(C)C)sc21,7,-1,3,0,-5
CCN(C#N)c1nc(NC(C)C)nc(NC(C)(C)C)n1,16,2,51*,0,27
CCC(=O)OCC(=O)c1c(N)n(Cc2ccccc2)c(=O)n(C)c1=O,4,0,5,1,9
CC(=O)Nc1nc(S(=O)(=O)c2ccc(C)cc2)c(Cl)s1,-4,0,1,1,-5
COc1ccc(Oc2ccc(/C=N/NC(=O)c3cccnc3)cc2[N+](=O)[O-])cc1,-26,-1,-3,-8,-43*
CC(=O)N1CCCc2cc(S(=O)(=O)N3CCCC(C(=O)Nc4cccc(F)c4)C3)ccc21 (centres undefined),11,0,1,-9,13
Nc1nccnc1C(=O)OCC(=O)NCCc1ccc(Cl)cc1,-4,1,0,7,-47*
Cc1cc(NC(=O)CSc2nnc(-c3ccccc3Cl)o2)no1,34*,0,1,-8,-6
O=C(Nc1cccc2ccccc12)/C(=C/c1cccc([N+](=O)[O-])c1)NC(=O)c1cccs1,34*,0,1,-4,7
CCOc1cccc2sc(N(CCCN(C)C)C(=O)c3ccc(S(=O)(=O)N(CC)Cc4ccccc4)cc3)nc12,1,1,33*,-2,-45*
CN(C)c1ccc(NC(=O)Nc2ccc3snnc3c2)cc1,-8,1,16,-7,-48*
CCOc1ccc(NC(=O)Nc2ccc3snnc3c2)cc1,2,1,28,-4,-39*
CN1CCN(c2ccc(NC(=O)Cc3ccccc3)cc2)CC1,-1,1,5,-22,-39*
CCCCn1c(-c2nonc2N)nc2ccccc21,-10,-1,8,-7,-14
COc1ccc(OC)c(NC(=O)c2ccc(Cl)cc2)c1,-8,0,-1,10,-36*
CC(=O)Nc1ccc(NS(=O)(=O)c2c(C)nc3sccn3c2=O)cc1,2,0,1,-4,-4
CCN(CC)CCn1c(C)nc2ccccc21,-2,1,5,-5,-10
COc1cc2c(cc1OC)C(C1C(=O)CCCC1=O)N(C(=O)CCl)CC2 (centres undefined),3,0,0,-2,3
Cc1ccccc1OCCSc1nc2ccc(NC(=O)c3cccs3)cc2s1,8,-2,8,-1,7
